Data: PubChem BioAssay (EPA / NIEHS)
Records with an inconclusive call do not appear. Calls of active or inactive are those of the source. How the source made its calls, unless noted: active means hit-call score of the fitted dose curve at least 0.9, where 1 is the maximum; inactive means score below 0.9.

Columns and labels:
[1] = BSK_LPS_PGE2: BioMAP Diversity Plus: LPS Assay for Prostaglandin E2 (PGE2) Biomarker Activity (AID 2283082); details: primary human HUVEC with PBMC; actives raise or lower the signal;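 on AC50: secreted prostaglandin E2 measured by ELISA in LPS-stimulated co-culture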
Summary of the method: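 Endpoint derived from bidirectional curve fitting versus DMSO of ELISA-measured PGE2 in LPS-stimulated human primary vascular co-culture (HUVEC with PBMC) harvested at 24 h.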

[2] = read-out: Macrophage colony-stimulating factor (MCSF), CSF1 (gene 1435); assay: BSK_LPS_MCSF: BioMAP Diversity Plus: LPS Assay for Macrophage colony-stimulating factor (MCSF) Biomarker Activity (AID 2283083); details: primary human HUVEC with PBMC; actives raise or lower the signal
Summary of the method: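 HUVEC–PBMC co-culture, M-CSF measured by ELISA 24 h after chemical dosing. Fitted in both directions relative to DMSO as negative control; overt cytotoxicity assessed by SRB total-protein staining in parallel cultures.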

[3] = read-out: Tissue Factor, F3 (gene 2152); assay: BSK_LPS_TissueFactor: BioMAP Diversity Plus: LPS Assay for Tissue Factor Biomarker Activity (AID 2283084); details: primary human HUVEC with PBMC; actives raise or lower the signal
Summary of the method: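 Human umbilical vein endothelial cells co-cultured with PBMC were dosed with compound. Cell-surface CD142 was measured by ELISA 24 h later. Activity was fitted bidirectionally against DMSO, with SRB total-protein staining in parallel cultures for cytotoxicity.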

[4] = read-out: Tumor necrosis factor (Homo sapiens) (UniProt P01375); assay: BSK_LPS_TNFa: BioMAP Diversity Plus: LPS Assay for Tumour Necrosis Factor alpha (TNFa) Biomarker Activity (AID 2283085); details: primary human HUVEC with PBMC; actives raise or lower the signal
Summary of the method: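 Primary human vascular co-culture of HUVEC and PBMC; TNFa ELISA 24 h after treatment, analysed as increase or decrease relative to DMSO control.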

[5] = read-out: Vascular cell adhesion molecule 1 (VCAM1), VCAM1 (gene 7412); assay: BSK_LPS_VCAM1: BioMAP Diversity Plus: LPS Assay for Vascular cell adhesion molecule 1 (VCAM1) Biomarker Activity (AID 2283086); details: primary human HUVEC with PBMC; actives raise or lower the signal
Summary of the method: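 Primary human vascular co-culture (umbilical vein endothelium plus PBMC) stimulated with LPS received chemical; 24 h later VCAM-1 was read by ELISA. Overt cytotoxicity was assessed by sulforhodamine B staining of parallel cultures at the same time point.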

CD38, CD38 (gene 952) = assay: BSK_SAg_CD38: BioMAP Diversity Plus: SAg Assay for CD38 Biomarker Activity (AID 2283087); details: primary human HUVEC with PBMC; actives raise or lower the signal
Summary of the method: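 Fluorescence ELISA of cell-surface CD38 served as the read-out, with either increase or decrease fitted against DMSO controls. Cells were a human umbilical vein endothelium plus PBMC co-culture under SEB/TSST-1 stimulation, measured 24 h after dosing.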

CD40, CD40 (gene 958) = assay: BSK_SAg_CD40: BioMAP Diversity Plus: SAg Assay for CD40 Biomarker Activity (AID 2283088); details: primary human HUVEC with PBMC; actives raise or lower the signal
Summary of the method: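 HUVEC plus PBMC co-culture, superantigen-activated, with CD40 read by ELISA 24 h after dosing. Curves fitted in both directions against DMSO. Overt cytotoxicity checked by parallel SRB total-protein staining.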

CD69, CD69 (gene 969) = assay: BSK_SAg_CD69: BioMAP Diversity Plus: SAg Assay for CD69 Biomarker Activity (AID 2283089); details: primary human HUVEC with PBMC; actives raise or lower the signal;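 on AC50: cell surface CD69 protein quantified by ELISA with fluorescence detection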
Summary of the method: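 HUVEC co-cultured with PBMC were dosed with chemical, and CD69 was measured by ELISA with fluorescence read-out 24 h later. Bidirectional curve fitting used DMSO as negative control and activity baseline.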

[6] = read-out: Monocyte Chemoattractant Protein-1 (MCP1), CCL2 (gene 6347); assay: BSK_SAg_MCP1: BioMAP Diversity Plus: SAg Assay for Monocyte Chemoattractant Protein-1 (MCP1) Biomarker Activity (AID 2283090); details: primary human HUVEC with PBMC; actives raise or lower the signal
Summary of the method: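 MCP-1 levels in the endothelial–PBMC SAg co-culture were quantified by ELISA at 24 h post-dosing; both increases and decreases versus DMSO scored. Cytotoxicity monitored by SRB total protein in parallel cultures.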

[7] = read-out: E-selectin (Homo sapiens) (UniProt P16581); assay: BSK_SAg_Eselectin: BioMAP Diversity Plus: SAg Assay for Eselectin Biomarker Activity (AID 2283091); details: primary human HUVEC with PBMC; actives raise or lower the signal
Summary of the method: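 Human umbilical vein endothelial cells co-cultured with peripheral blood mononuclear cells, SAg system. E-selectin is measured by ELISA 24 h after dosing and fitted bidirectionally against DMSO. Cytotoxicity is checked by SRB staining of parallel cultures.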

[8] = read-out: Monokine induced gamma interferon (MIG), CXCL9 (gene 4283); assay: BSK_SAg_MIG: BioMAP Diversity Plus: SAg Assay for Monokine induced gamma interferon (MIG) Biomarker Activity (AID 2283092); details: primary human HUVEC with PBMC; actives raise or lower the signal
Summary of the method: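 HUVEC plus human PBMC co-culture, chemicals dosed and MIG (CXCL9) quantified by ELISA at 24 h. Bidirectional curve fitting against DMSO as negative control and baseline, so both gain and loss of signal count as activity.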

[9] = BSK_SAg_PBMCCytotoxicity: PBMC Cytotoxicity Assessment in the BioMAP Diversity Plus: SAg Assay (AID 2283093); details: primary human HUVEC with PBMC;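 further: PBMC viability measured as Alamar Blue reduction fluorescence at 546/580 nm; fitted both ways against DMSO so a hit may be loss or gain of signal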
Summary of the method: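 Human umbilical vein endothelial cells co-cultured with PBMC; PBMC (75,000/well) pre-treated with compound 1 h, then activated with SEB and TSST-1 (20 ng/mL final each) for 90 h. Alamar Blue added 6 h, fluorescence 546/580 nm; bidirectional fit versus DMSO.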

[10] = read-out: Interleukin-8 (IL8), CXCL8 (gene 3576); assay: BSK_SAg_IL8: BioMAP Diversity Plus: SAg Assay for Interleukin-8 (IL8) Biomarker Activity (AID 2283094); details: primary human HUVEC with PBMC; actives raise or lower the signal
Summary of the method: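 In this co-culture of human umbilical vein endothelium with peripheral blood mononuclear cells, IL-8 is assayed by ELISA at 24 h. DMSO serves as baseline for bidirectional curve fitting.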

[11] = BSK_SAg_Proliferation: Cell Proliferation Assessment in the BioMAP Diversity Plus: SAg Assay (AID 2283095); details: primary human HUVEC with PBMC;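 further: relative cell number as total protein by SRB absorbance in sub-confluent culture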
Summary of the method: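 Readout is SRB-stained protein (560 nm) in a primary human HUVEC and PBMC co-culture; sub-confluent cultures are read at 96 h. Activity is fitted bidirectionally using DMSO as baseline.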

[12] = BSK_SAg_SRB: Viability Assessment in the BioMAP Diversity Plus: SAg Assay (AID 2283096); details: primary human HUVEC with PBMC;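 further: cells read one day after compound addition; hits may be either gain or loss of signal compared with DMSO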
Summary of the method: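 Endothelial/PBMC primary human co-culture; compound 24 h; fix 10% TCA, stain 0.1% SRB, A560; protein content as cytotoxicity proxy; bidirectional curve fit, DMSO = baseline.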

[13] = biological target: human CYP1A1, CYP1A1 (gene 1543) (UniProt P04798); assay: NVS_ADME_hCYP1A1: NovaScreen (NVS) CYP450-related Enzyme Activity (ADME) Assay for human CYP1A1 (AID 2283100; active means hit-call score of the fitted dose curve at least 0.9, where 1 is the maximum)
human CYP1A1, CYP1A1 (gene 1543), sequence (P04798 whole entry, looked up): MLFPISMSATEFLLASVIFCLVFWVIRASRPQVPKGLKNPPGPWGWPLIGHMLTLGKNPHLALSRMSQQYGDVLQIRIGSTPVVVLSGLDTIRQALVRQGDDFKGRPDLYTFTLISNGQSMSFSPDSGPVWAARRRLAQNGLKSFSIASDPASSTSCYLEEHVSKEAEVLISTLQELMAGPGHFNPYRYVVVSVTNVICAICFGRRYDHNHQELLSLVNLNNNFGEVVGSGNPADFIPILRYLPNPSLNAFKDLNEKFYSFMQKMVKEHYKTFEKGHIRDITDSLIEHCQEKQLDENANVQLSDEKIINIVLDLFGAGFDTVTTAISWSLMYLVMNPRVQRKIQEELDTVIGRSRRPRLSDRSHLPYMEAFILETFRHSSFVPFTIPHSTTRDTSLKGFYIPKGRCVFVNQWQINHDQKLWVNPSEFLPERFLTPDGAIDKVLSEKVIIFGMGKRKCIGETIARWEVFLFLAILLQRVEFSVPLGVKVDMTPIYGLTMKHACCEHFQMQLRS
Summary of the method: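 Recombinant CYP1A1 with a fluorogenic substrate, cell-free, read 1 h after dosing; acetonitrile as negative control. Single-concentration screen at 10 uM in duplicate, then concentration-response up to 20 uM for chemicals meeting ~30% inhibition threshold.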

Measured: AC50

E-selectin (Homo sapiens), sequence (P16581 whole entry, looked up): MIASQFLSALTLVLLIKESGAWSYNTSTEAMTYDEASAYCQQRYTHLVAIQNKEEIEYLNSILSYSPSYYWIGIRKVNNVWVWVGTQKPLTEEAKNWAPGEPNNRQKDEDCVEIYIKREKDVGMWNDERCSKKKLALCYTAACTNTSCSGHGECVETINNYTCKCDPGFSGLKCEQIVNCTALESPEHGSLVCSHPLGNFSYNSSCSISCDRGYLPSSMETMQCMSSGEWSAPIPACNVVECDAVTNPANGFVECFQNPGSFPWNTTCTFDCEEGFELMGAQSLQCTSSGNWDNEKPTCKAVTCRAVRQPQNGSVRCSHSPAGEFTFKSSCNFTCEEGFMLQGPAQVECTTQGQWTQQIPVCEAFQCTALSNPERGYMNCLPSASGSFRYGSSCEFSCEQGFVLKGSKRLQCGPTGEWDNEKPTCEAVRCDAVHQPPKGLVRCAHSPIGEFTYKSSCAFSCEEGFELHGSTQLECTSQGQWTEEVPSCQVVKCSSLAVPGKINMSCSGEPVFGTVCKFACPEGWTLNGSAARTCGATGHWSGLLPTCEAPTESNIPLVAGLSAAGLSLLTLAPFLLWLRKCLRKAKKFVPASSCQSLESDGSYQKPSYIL
Tumor necrosis factor (Homo sapiens), sequence (P01375 whole entry, looked up): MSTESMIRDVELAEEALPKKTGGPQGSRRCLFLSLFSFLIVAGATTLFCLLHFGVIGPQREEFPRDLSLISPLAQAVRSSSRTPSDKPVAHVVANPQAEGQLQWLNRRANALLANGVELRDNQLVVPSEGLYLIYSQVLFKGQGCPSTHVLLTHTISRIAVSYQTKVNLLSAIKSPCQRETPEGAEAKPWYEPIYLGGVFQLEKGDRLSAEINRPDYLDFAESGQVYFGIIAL

Cc1cccc(C)c1O
active: [1] 4.8 µM
not listed: [13]
inactive: all other assays above

COc1ccc(S(=O)(=O)N2C(=O)[C@@](c3ccccc3OC)(N3C[C@H](O)C[C@H]3C(=O)N(C)C)c3cc(Cl)ccc32)c(OC)c1
inactive: [1] | [3] | CD38, CD38 (gene 952) | [6] | [8] | [9] | [13]
active: [2] 32 µM | [4] 16.6 µM | [5] 27 µM | CD40, CD40 (gene 958) 20 µM | CD69, CD69 (gene 969) 11.9 µM | [7] 20 µM | [10] 20 µM | [11] 29.4 µM | [12] 29.7 µM

CCNc1cccc(C)c1
not listed: [13]
inactive: all other assays above

CC(=O)C(C)=CC1C(C)=CCCC1(C)C (stereo unspecified)
not listed: [13]
inactive: all other assays above

CCCCCCOCCO
not listed: [13]
inactive: all other assays above

C=CCc1ccc(O)c(OC)c1
active: [1] 0.542 µM | [7] 4.26 µM
not listed: [13]
inactive: all other assays above

CCCCCCCCCCO
active: [3] 0.152 µM
not listed: [13]
inactive: all other assays above

Clc1cc(Cl)c(Cl)cc1Cl
not listed: [13]
inactive: all other assays above
